# Bioassay records: PubChem, National Center for Advancing Translational Sciences (NCATS)
# This is a sample that favours compounds with a hit; in the whole collection about 8.2% have one here.
# KB-V1 MDR tox: kills drug-selected multidrug resistant KB-V1 cells | actives 3.4% (n = 400,000) | Potency, µM (series often up to 46.1 µM), hits mostly cytotoxic | KB-V1 MDR cells viability, CellTiter-Glo, 72 h; also: % is scaled to controls: 0 for no effect and ±100 for the full control effect; nearly all actives have a fitted effect of over 60% in size
#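 Cytotoxicity toward P-gp-expressing KB-V1 cells was determined as loss of CellTiter-Glo luminescence after 72 h at 37 degrees C. Compounds were tested in quantitative HTS format across a concentration range, with curves fitted to normalized data.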
# MCF10A rerep: inducers of DNA re-replication in MCF 10A breast cells; MCF 10A DNA re-replication, Hoechst nuclear intensity, 48 h; Potency, µM (doses to about 46.1 µM), inactives show top-dose activity, positive = re-replication, hits mostly activators; actives 2.9% (n = 350,000); AID 624296; also: % of control where 0% means no effect; nearly all actives have a fitted effect of over 50% in size
# SW480 rereplic: inducers of DNA re-replication in SW480 colon cancer cells. actives 1.8% (n = 340,000). Potency, µM (series often up to 46.1 µM), for the others: at the highest dose re-replication activation, most hits filed as activators. AID 624297. SW480 DNA re-replication, Hoechst DNA content imaging, 48 h; also: % of control where 0% means no effect; nearly all actives have a fitted effect of over 55% in size
#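 Treated cells incubate 48 hr (37 C, 5% CO2), are stained 40 min with Hoechst, and nuclear fluorescence is enumerated; a rise in nuclei with high DNA signal marks re-replication.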
# KB-3-1 tox: kills parental KB-3-1 adenocarcinoma cells; AID 1347075; Potency, µM (doses to about 46.1 µM), most hits filed as cytotoxic; KB-3-1 viability, CellTiter-Glo ATP luminescence, 72 h; actives 1.4% (n = 400,000); also: % is scaled to controls: 0 for no effect and ±100 for the full control effect; nearly all actives have a fitted effect of over 60% in size
#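 Cells are dispensed, compounds pinned in, plates held at 37 °C for 72 h, then CellTiter-Glo is added and luminescence read after 10 minutes. Cell line: parental KB-3-1 in phenol-red-free DMEM, 10% FBS.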
# ELG1 DNA repair: inhibitors of ELG1-dependent DNA repair in HEK293T cells; HEK293T ELG1-luciferase reporter, luminescence, 16 h; DNA damage induced by 5-fluorouridine; Potency, µM (top dose mostly 46.1 µM), without a hit: top-dose activity change, negative = inhibition, hits mostly inhibitors; actives 2.3% (n = 330,000); AID 504467; also: % is scaled to controls: 0 for no effect and ±100 for the full control effect; nearly all actives have a fitted effect of over 55% in size
#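 Reporter activity after DNA damage by 5-fluorouridine is monitored. Compound-treated cells incubate 16 hr at 37 °C, then ONE-Glo is added for 30 min before luminescence reading.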
# Starred values were filed as active, the others as inactive; i = inactive; ? = inconclusive; . = not tested or not shown; [ ] = remark or other dose. Calls follow the shape of the dose curve; as a rule, active = well fitted curve in the direction sought with a large enough effect; inconclusive = small, poorly fitted or top-dose-only effect, or another doubt; inactive = no such curve, though single readings can be large; an effect the other way counts as inactive or inconclusive. Potency is read from the fitted curve at half-maximal effect.
SMILES,KB-V1 MDR tox,MCF10A rerep,SW480 rereplic,KB-3-1 tox,ELG1 DNA repair
O=c1c(Cl)c(NCc2ccccc2Cl)cnn1C12CC3CC(CC(C3)C1)C2,18µM*,?,?,?,-14%
Cc1cc(C)c2cc(C#N)c(N3CCCC3)nc2c1,i,?,?,i,3%
CC(C)(C)C(=O)CN1C(=O)C2(OCCO2)c2ccccc21,i,-1%,-5%,i,10%
Cc1cccc(C)c1NC(=O)CNC(=O)C(NC(=O)c1ccc(C(C)(C)C)cc1)C(C)C (stereo not drawn),?,-7%,11%,i,5.2µM*
COc1ccc(OC)c(NC(=O)c2nnn(Cc3ccc(Br)cc3F)c2N)c1,i,0%,0%,?,21µM*
CNc1cncc(-c2cccnc2)n1,i,.,.,i,.
COc1cccc(NC(=O)NCc2ccccc2F)c1,i,8%,-6%,i,?
C#CCn1c(S(=O)(=O)Cc2ccc(F)cc2)nc(-c2ccccc2)c1-c1ccccc1,5.2µM*,?,?,16µM*,-2%
COc1cccc(C2CC(=O)Nc3cc(OC)c(OC)cc32)c1 (stereo not drawn),i,-16%,?,i,7%
Cc1cc(N/N=C/c2c(O)ccc3ccccc23)nc(-c2ccccc2O)n1,?,3.3µM*,13µM*,?,23µM*
COc1ccc(C(=O)NCC(c2cccnc2)N2CCN(c3ccccc3)CC2)cc1OC (stereo not drawn),i,9%,2%,5.2µM*,-10%
CCn1c(SCC(=O)c2c(N)n(C3CC3)c(=O)[nH]c2=O)nc2cc(S(N)(=O)=O)ccc21,i,1%,-8%,i,-1%
CCCCN(C)/C=N/c1c(C#N)cnn1-c1ccc(C)cc1,5.8µM*,?,4%,?,?
COc1cc(NC(=S)NC(=O)c2ccccc2C)ccc1NC(=O)c1cccs1,i,?,7%,i,13µM*
Cc1ccc2c(=O)cc(C(=O)Nc3c(C(=O)c4ccccc4)oc4ccccc34)oc2c1,i,.,.,i,.
CCCn1c(SCC(=O)N2c3ccccc3CCc3ccccc32)nc2c1c(=O)n(C)c(=O)n2C,4.1µM*,5%,-2%,i,-12%
Cc1ccc2nc(-c3ccccc3)c(Cc3ccsc3)n2c1,21µM*,.,.,?,.
CC(C)c1nnc(NC(=O)c2nc(S(=O)(=O)Cc3ccc(F)cc3)ncc2Cl)s1,i,0.73µM*,1.3µM*,?,?
CCc1ccc(CN(C)C(=O)c2cc(COc3cc(C)c(Cl)c(C)c3)on2)nc1,i,23µM*,-4%,i,-2%
CCOc1ccc(CNC(=O)CCc2c(C)nn(-c3ccc(N4CCOCC4)nn3)c2C)cc1,i,.,.,i,.
COc1cc(NC(=O)N(Cc2ccco2)C2CCN(C(C)=O)CC2)cc(OC)c1OC,i,.,.,i,.
CCN(CC)C(=O)C1CCN(Cc2ccc(Br)cc2)CC1,18µM*,6%,13%,i,-12%
COc1ccc(NS(=O)(=O)c2cccc(NC(=O)c3ccc(Cl)nc3)c2)cc1,2.9µM*,-7%,?,?,?
N#C/C(=C(/O)c1ccc(Cl)c([N+](=O)[O-])c1)c1nc2ccccc2[nH]1,i,-8%,12%,?,8.2µM*
C[C@H](NC(=O)c1nc[nH]c1C(=O)NCc1ccc(CNC(=O)OC(C)(C)C)cc1)c1ccccc1,?,15µM*,4%,?,18µM*
SMILES,KB-V1 MDR tox,MCF10A rerep,SW480 rereplic,KB-3-1 tox,ELG1 DNA repair
CCc1ccc(C2=CC(c3cc(Br)ccc3F)n3ncnc3N2)cc1 (stereo not drawn),9.2µM*,17%,?,8.2µM*,?
COC(=O)c1sc(NC(=O)COc2cccc3ccccc23)nc1C,?,18µM*,-3%,i,-13%
Cc1cc2c(cc1C)C(c1ccccc1Br)CC(=O)N2 (stereo not drawn),23µM*,?,?,18µM*,-16%
CCOC(=O)CNC(=O)Cn1cnc2c(nnn2-c2ccc(OC)cc2)c1=O,i,2%,1%,i,5%
COc1cc2ncc(C(=O)c3ccccc3)c(N3CCN(Cc4ccccc4)CC3)c2cc1OC,i,?,16%,i,?
Cc1nn(Cc2cccc(F)c2)c(C)c1NC(=O)c1ccc(COc2ccccc2Cl)cc1,2.6µM*,?,27%,i,?
CCOc1ccc2ccccc2c1CNCCc1ccc(S(N)(=O)=O)cc1,i,4%,-4%,i,-3%
CCc1ccc([C@@H]2C[C@H]3[C@@H](CN2S(=O)(=O)c2ccc(C)cc2)C(=O)C[C@@H](c2cccc(Cl)c2)N3S(=O)(=O)c2ccc(C)cc2)cc1,?,.,.,i,.
CCOCCCNC(=O)c1ccc(CN2CCc3ccccc3C2)cc1,i,.,.,i,.
CCCOC(=O)CSc1ncnc2sc3c(c12)CCC(C)C3 (stereo not drawn),?,.,.,i,.
Cc1ccc(N(Cc2ccccc2)C(=O)CSC(C)C(=O)Nc2cc(C)on2)cc1 (stereo not drawn),?,.,.,i,.
CC(C)C(=O)NC(c1ccc(N(C)C)cc1)c1ccc2cccnc2c1O (stereo not drawn),i,.,.,?,.
COc1cccc(NC(=O)COc2ccccc2)c1,i,23µM*,20%,i,?
COc1ccc(C2C(C(=O)N3CCCCC3)c3ccccc3C(=O)N2C)cc1 (stereo not drawn),?,12µM*,?,i,-2%
c1ccc2nc(-c3ccc(N4CCOCC4)cc3)ccc2c1,i,-182%[0.0737 µM],-9%,i,?
CCn1ncc(Br)c1C(=O)Nc1ccccc1C(=O)OC,?,3%,2%,21µM*,.
Cn1c(NCC2CCCCC2)nc2cc(-c3ccsc3)sc2c1=O,i,.,.,18µM*,.
Cc1cccn2c(=O)c3cc(C(=O)NC4CCCCC4)c(=N)n(Cc4ccc(F)cc4)c3nc12,i,?,1.3µM*,i,-5%
CCOc1cc(/C=C/c2ccc3cccc([N+](=O)[O-])c3n2)cc(Cl)c1O,i,26%,16%,i,8.2µM*
CCCCN(CCCC)S(=O)(=O)c1ccc(NS(=O)(=O)c2ccc(NC(C)=O)cc2)cc1,i,15µM*,2%,i,-6%
O=C(/C=C1\SC(=O)NC1=O)Nc1ccc(C(=O)O)cc1,i,0%,-1%,i,3%
Cc1ccc(-c2nnc(SCC(=O)N/N=C/c3ccc(C)s3)n2-c2ccccc2)cc1,21µM*,18µM*,?,?,23µM*
COc1cc2ccccc2cc1C(=O)N1CCN(c2ccccn2)CC1,i,-2%,-1%,i,-3%
COc1ccc(CN2C(=O)C(CC(=O)NC(c3ccccc3)c3ccccc3)CC(C(=O)N(C(C)C)C(C)C)=C2C)cc1 (stereo not drawn),?,.,.,i,.
CN1C(=O)N(CC(=O)N2CCN(S(=O)(=O)c3ccc(Cl)s3)CC2)C(=O)C12CCCCC2,15µM*,24%,4%,i,0%
